Vaccinia Venus – vaccinia inhibition (Venus reporter) | 330,000 compounds, 0.46% hits | Vaccinia virus Venus reporter expression, fluorescence | Potency, µM (titrated, usually from 36.5 µM), without a hit: top-dose activity change, negative = inhibition, actives largely listed as inhibitors; calls by dose curve; tested in A549 cells; note: potency is the fitted concentration of half-maximal effect; nearly all actives have a fitted effect of over 30% in size
FMDV inh – foot and mouth disease virus antiviral activity. FMDV antiviral cell-based qHTS. Potency, µM (doses to about 57.9 µM), for the others: at the top dose activity change, negative = inhibition, usual class: inhibitors. 410,000 compounds, 1.2% hits. AID 1159524; calls by dose curve; tested in HEK293T cells; note: read-out not given here; potency is the fitted concentration of half-maximal effect; nearly all actives have a fitted effect of over 45% in size
HCMV inh – human cytomegalovirus inhibition; HFF cells, HCMV-luciferase reporter, 72 h; stronger effect = lower value; activity change, negative = inhibition, % at 57.5 µM; 410,000 compounds, 4.5% hits; in the data active = activity change below about -60%; inconclusive = no clear call, values can overlap the other calls; inactive = above about -39%
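Steps: HFFs plated, 16 h 37C; compounds added; HCMV-luciferase added to MOI 1 PFU/cell; 72 h 37C; OneGlo reagent, 5 min room temperature; luminescence read, normalized to controls.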
MARV entry inh – blocks Marburg virus binding to or entry into cells; Marburg virus pseudotyped entry inhibition, cell reporter; Potency, µM (series often up to 37.8 µM), without a hit: at the top dose activity change, negative = inhibition, usual class: inhibitors; 300,000 compounds, 1.8% hits; AID 540276; calls by dose curve; tested in HEK293 cells; note: potency is the fitted concentration of half-maximal effect
Vaccinia mCherry – vaccinia inhibition (mCherry reporter); Vaccinia virus mCherry reporter infection, fluorescence; 310,000 compounds, 0.63% hits; Potency, µM (titrated, usually from 36.5 µM), for inactives: at the highest dose activity change, negative = inhibition, most hits filed as inhibitors; calls by dose curve; tested in A549 cells; note: potency is the fitted concentration of half-maximal effect; nearly all actives have a fitted effect of over 35% in size
Lassa entry inh – blocks Lassa virus binding to or entry into cells | Lassa virus pseudotype entry inhibition, cell reporter | Potency, µM (top dose mostly 37.9 µM), for inactives: at the highest dose activity change, negative = inhibition, usual class: inhibitors | 300,000 compounds, 1.2% hits; calls by dose curve; tested in HEK293 cells; note: potency is the fitted concentration of half-maximal effect; nearly all actives have a fitted effect of over 50% in size
Numbers without * were called inactive; i = inactive; ? = inconclusive; · = no result given; [ ] = another dose, or the depositor's remark. This is a sample that favours compounds with a hit; in the whole collection about 6.5% have one here. % is set by controls: 0 for no effect and ±100 for the full control effect.

SMILES	Vaccinia Venus	FMDV inh	HCMV inh	MARV entry inh	Vaccinia mCherry	Lassa entry inh
Cc1ccc(Sc2ccc(N3CCCC(C(=O)Nc4ccc(F)cc4F)C3)nn2)cc1 (stereo not given)	6%	-14%	-35	?	-6%	0.89µM*
Cc1cc(C)c2cc(CN(CC3CCCO3)C(=S)NCc3ccco3)c(=O)[nH]c2c1 (stereo not given)	-30%	20%	?	-10%[46.1 µM]	?	-17%
N#Cc1nc(Nc2cc(F)cc(F)c2)c2ncn(CC(F)F)c2n1	·	-18%	31	·	·	·
COc1ccc(C2Nc3ccccc3C(=O)N2c2ccccc2F)cc1COc1ccc(NC(C)=O)cc1 (stereo not given)	-19%	·	·	·	-25%	·
CCn1nnc2cc(C(=O)NCCc3ccccc3F)ccc21	-4%	-17%	66	6.3µM*	-12%	1.1µM*
CCOc1ccc(NC(=O)c2ccccc2NC(=O)CNC2CCCC(C)C2C)cc1 (stereo not given)	·	-12%	-66*	·	·	·
Cc1cc(-c2ccc(S(=O)(=O)Nc3ccc(Cl)cc3)cc2)on1	-27%	17%	0	·	-5%	-17%[46.1 µM]
Cc1cnc(C(=O)NCc2c(C)ncc3c2CCN(C(=O)/C=C/c2cccs2)C3)cn1	-6%	-8%	·	·	-14%	·
c1ccc(CNc2ncncc2-c2ccoc2)cc1	·	-9%	·	·	·	·
COc1ccccc1CCn1c(=O)c(-c2cccs2)nc2cncnc21	·	-10%	·	·	·	·
Cc1ccccc1Nc1cc(C)c2c(O)cccc2n1	-4%	8%	-89*	?	?	-13%
COc1ccc(CNc2nc(-c3ccccc3OC)nc3ccccc23)c(OC)c1	-4%	-18%	·	·	-4%	·
CC(C)(C)OC(=O)N1CCC(c2c(C(=O)NCc3ccc(F)cc3)cnn2-c2ccc(F)cc2)CC1	-26%	-19%	7	·	-20%	?
CC(C)c1[nH]nc2c1C(c1cccc(C(F)(F)F)c1)N(c1ccccc1)C2=O (stereo not given)	·	·	-33	·	·	·
O=C(c1ccc(Cl)cc1)N1CCc2c([nH]c3ccccc23)C1C(F)(F)F (stereo not given)	-27%	-29%	?	11µM*	i	?
CCOC(=O)N1CCN(C(=O)c2ccc(-c3ccccc3OC)nc2N2CCC(N3CCCC(CO)C3)CC2)CC1 (stereo not given)	-5%	-1%	·	·	-9%	·
O=C(Cc1c(Cl)cccc1Cl)NCCc1ccc(Cl)cc1	-3%	15%	-34	-1%	-8%	?
Cc1nn(-c2ccccc2)c(N2CCCC2)c1/C=N/NC(=S)Nc1ccccc1F	-10%	13%	-61*	?	i	?
O=C(NCc1ccc2[nH]c3c(c2c1)CCCC3)c1ccc(S(=O)(=O)N2CCCCC2)cc1	-29%	?	-78*	-21%	-25%	-18%
COc1ccccc1N(CC(=O)N/N=C/c1c(O)ccc2ccccc12)S(C)(=O)=O	?	-30%	-17	?	11µM*	9.2µM*
Cc1nn(-c2ccccc2)c(N2CCCC2)c1/C=N/NC(=O)c1cc(-c2ccccc2)nc2ccccc12	3%	?	9	?	-15%	-29%
CC(C)(O)/C=C/C(=O)[C@](C)(O)C1[C@H](O)C[C@@]2(C)C3CC=C4C(C=C(O[C@@H]5O[C@H](CO)[C@@H](O)[C@H](O)[C@H]5O)C(=O)C4(C)C)[C@]3(C)C(=O)C[C@]12C (stereo not given in full)	-22%	-12%	19	·	i	·
CCN1CCS/C1=C\C=C\C1=[N+](CC)CCS1	·	?	-104*	2.5µM*	·	·
O=C(CCCn1c(=O)c2ccccc2n(CC(=O)Nc2cccc(C(F)(F)F)c2)c1=O)NCc1ccc2c(c1)OCO2	-14%	5%	7	-10%[46.1 µM]	-14%	2%[46.1 µM]
Cc1ccc(/C=N/NC(=O)c2c(C)nc3ccc(Br)cn23)cc1	·	16%	-30	·	·	·
SMILES	Vaccinia Venus	FMDV inh	HCMV inh	MARV entry inh	Vaccinia mCherry	Lassa entry inh
O=c1[nH]c(=O)n(C2OC(CO)C(O)C2O)cc1F (stereo not given)	?	5%	·	?	1µM*	2µM*
CN(C)CCn1c(SCc2ccccc2C#N)nc2c(sc3ccccc32)c1=O	·	-11%	-67*	·	·	·
Cc1cc(C)c(C(=O)Nc2ccccc2)c(SCC(=O)Nc2ccc(Br)cc2C)n1	-14%	-11%	-69*	?	-17%	-18%[46.1 µM]
C[C@H](N)C(=O)N[C@@H](C)C(=O)N[C@@H](Cc1ccccc1)C(=O)CCl	-11%[60.7 µM]	3%[97.4 µM]	·	·	-3%[60.7 µM]	·
Cc1nn(C)cc1C(C)NC(=O)c1cc(COc2cccc3cnccc23)on1 (stereo not given)	-20%	20µM*	?	?	-20%	-26%
Cc1ccc(C(=O)N(CCCN(C)C)c2nc3ccc(Cl)cc3s2)cc1C	-22%	?	0	8.9µM*	25%	?
Cc1cc(-c2ccc(C)c(S(=O)(=O)N3CCOc4ccc(Cl)cc43)c2)on1	-20%	?	-40	·	?	?
CC(C)Oc1ccc(/C=N/NC(N)=S)cc1	1.6µM*	22%	36	?	1.1µM*	?
CC1O[C@@H](O[C@@H]2C(O)C[C@H](O[C@@H]3C(O)C[C@@H](OC4CC[C@@]5(C)C6CC[C@]7(C)C(C8=CC(=O)OC8)CC[C@@]7(O)C6CC[C@@H]5C4)OC3C)OC2C)CC(O)[C@H]1O (stereo not given in full)	0.28µM*	0%	·	·	?	·
CCn1cc(C(=O)NCc2ccc(C)cc2)c(=O)c2cc(S(=O)(=O)N3CCCCCC3)ccc21	-22%	-16%	-14	·	?	6.3µM*
CC(=O)c1c(C)oc2c1cc(NS(=O)(=O)c1ccc(C(C)(C)C)cc1)c1ccccc12	-9%	-28%	-17	·	-15%	-26%[46.1 µM]
COc1cccc(-c2cc(C(=O)NCC3CCCO3)c3cc(Br)cc(C)c3n2)c1 (stereo not given)	·	-16%	-60*	·	·	·
O=C(CCCN1C(=O)c2cccc3cccc(c23)C1=O)N1CCN(c2ccc(F)cc2)CC1	-10%	22µM*	-37	?	-22%	?
COc1cc(OC)c(OC)cc1CNC(=O)c1cccc(S(=O)(=O)N2CCc3ccccc3C2)c1	-29%	11µM*	?	?	-14%	?
CCC[C@H]1[C@@H](NS(=O)(=O)Cc2ccccc2)CC[C@@]23CCCN2C(=O)CCC[C@@H]13	·	·	-2	·	·	·
COc1cc2c(cc1OC)CN(C(=O)c1ccncc1)CC2	·	-8%	-4	·	·	·
CC(C)(O)C#Cc1ccc(CN2CCCC(CO)(Cc3cccc(Cl)c3)C2)cc1 (stereo not given)	·	-22%	-82*	?	·	?
COc1ccc(Br)cc1C(=O)Nc1ccccc1N1CCCC1	·	5%	?	·	·	·
CNC(=S)N1N=C(c2ccc(C)cc2)CC1c1ccc(Cl)cc1 (stereo not given)	·	-22%	-6	?	·	9.2µM*
O=C1C=CC(=O)C2=C1C1c3ccccc3C2c2ccccc21	·	-17%	·	·	·	·
Cc1cccc(CN2CCN(CC(=O)NCc3ccc(Cl)cc3)C2=O)c1	-4%	1%	-7	-4%[46.1 µM]	-8%	-13%[46.1 µM]
COc1ccc(-c2[nH]ncc2[C@@H]2C[C@H]3CN(Cc4ccccc4C)C(=O)[C@]34CCCN24)cc1	·	14%	-71*	·	·	·
C=CCNc1cccc2c1S(=O)(=O)N[C@H](Cc1ccccc1)CO2	·	·	-30	·	·	·
N#CC1=C(SCC(=O)NC2CC2)NC(=O)C(C#N)C12CCCCC2 (stereo not given)	-4%	-2%	-8	21%	i	10%

High-throughput results from PubChem BioAssay.
